Results filed as inconclusive are left out. Where a call stands in place of a potency, no number is given. Activity calls are given as the source filed them. The call rests on the fitted dose curve; in most records, active means well fitted inhibition curve with a large enough effect; inconclusive means small, poorly fitted or top-dose-only effect; inactive means no such curve, though single readings can be large or run the other way.
Assay: Acumen qHTS Assay for Inhibitors of the mTORC1 Signaling Pathway in WT MEF Cells: Hit Validation; further: nearly all actives have a fitted effect of over 60% in size
Settings: Acumen imaging; series mostly up to 37.3 µM
Summary of the method: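 Read-out is immunofluorescent phospho-rpS6 (Ser235/236) normalised to PI-stained cell number, reported as % active cells using a 7.5 nM rapamycin threshold. Cells: WT or Tsc2-/-, p53-/- MEFs, compound-exposed 24 h at 37C; PI count also tracks viability.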
Potency means the concentration at half of the fitted maximal effect.

Compound	Potency
Cc1cccc(N(CC(=O)NCCSc2ccc(Cl)cc2)S(=O)(=O)c2ccccc2)c1C	inactive
Nc1nc(Nc2ccccc2F)sc1C(=O)c1ccc(Cl)cc1	inactive
CCN(c1ccccc1)S(=O)(=O)c1cc(C(=O)Nc2ccc(Br)cc2)ccc1F	13.1 µM (active)
COc1cc(OC)cc(C(=O)NCCc2csc(-c3cccc(C)c3)n2)c1	inactive
Cc1ccccc1CN1C(=O)C(O)(CC(=O)c2cccc(Br)c2)c2ccccc21 (stereo not given)	inactive
CCOC(=O)CSc1nc2cc3c(cc2c(=O)n1CCCCCC(=O)NCc1ccc2c(c1)OCO2)OCO3	inactive
O=C(NCc1ccccc1Cl)C(=O)NCC(c1cccs1)S(=O)(=O)c1cccs1 (stereo not given)	inactive
Cc1cccc(CSCCNC(=O)CN(c2ccccc2)S(=O)(=O)N(C)C)c1	inactive
COc1ccc(Cn2c(C(=O)O)c(CNCc3ccc(SC)cc3)c3ccc(OC)cc32)cc1	inactive
CC(C)CS(=O)(=O)c1oc(-c2ccc(F)cc2)nc1S(=O)(=O)c1ccccc1	0.585 µM (active)
Cn1nc(-c2ccc(OCC(=O)Nc3ccc(Cl)cc3)cc2)c2ccccc2c1=O	inactive
Cc1ccc(-n2ncc(C(=O)NCCCN3CCc4ccccc4C3)c2C2CCN(C(=O)OC(C)(C)C)CC2)c(C)c1	inactive
CC(C)(C)c1ccc(C(=O)Nc2nnc3n2CCS3)cc1	8.26 µM (active)
COc1ccc(CNC(=O)C2CCN(c3nc4ccc(C)cc4[nH]3)CC2)cc1	inactive
Cc1c(C2=CCN(S(=O)(=O)c3ccc(Br)cc3)CC2)c2ccccc2n1CC(=O)N1CCCC1	inactive
Cc1ccc(C(=O)c2cn(CC(=O)NCc3ccccc3Cl)c3nc(C)ccc3c2=O)cc1	inactive
CCN(CC)CCOC(=O)c1ccc(NC(=O)c2nn(-c3ccc(C)cc3)c(=O)c3c2c2ccccc2n3C)cc1	1.17 µM (active)
O=C(NCc1ccc(Cl)cc1)C(=O)NCC(c1cccs1)S(=O)(=O)c1ccc(Cl)cc1 (stereo not given)	inactive
CC1CCN(S(=O)(=O)c2ccc(C(=O)Nc3sc4c(c3C(N)=O)CC(C)(C)NC4(C)C)cc2)CC1	3.29 µM (active)
Cc1nn(CCCC(=O)NCc2ccccc2)c(=O)c2c1sc1ccccc12	inactive

Compound	Potency
CC(C)(C)c1ccc(C2NC(=O)c3n[nH]c(-c4cccs4)c32)cc1 (stereo not given)	inactive
COc1ccc(Cl)cc1NC(=O)CCCS(=O)(=O)c1nc(-c2ccc(OC)c(OC)c2)cc(C(F)(F)F)n1	3.69 µM (active)
COc1cc(CN(C(=O)COc2ccc(C)c(C)c2)c2ccccn2)cc(OC)c1OC	inactive
CCCCS(=O)(=O)c1oc(-c2cccs2)nc1S(=O)(=O)c1ccccc1	1.31 µM (active)
COc1cc(OC)c(NC(=O)Nc2ccc3c(c2)N(C)C(=O)c2ccccc2S3)cc1Cl	5.21 µM (active)
Cc1ccccc1NC(=O)c1sc2nc3c(cc2c1N)CCCC3	inactive
CCOC(=O)c1ccc(NC(=O)c2nc(S(=O)(=O)Cc3ccccc3)ncc2Cl)cc1	6.56 µM (active)
Cc1oc(-c2ccccc2F)nc1Cn1c(SCc2cccc(Cl)c2)nc2ccncc21	inactive
Cc1ccc2sc(N(CCCN(C)C)C(=O)c3ccco3)nc2c1C	inactive
COc1cc(C(=O)N(CCCN(C)C)c2nc3c(OC)cccc3s2)cc(OC)c1OC	inactive
NC(N)=NC(=O)c1nc(Cl)c(N)nc1N	inactive
Cc1ccc(S(=O)(=O)Nc2ccc3c(c2)c(C(=O)OC(C)C)c(C)n3S(=O)(=O)c2ccc(C)cc2)cc1	inactive
COc1ccc(-c2nc(S(=O)(=O)c3ccc(Cl)cc3)c(N3CCCCCC3)o2)cc1	inactive
CCCS(=O)(=O)c1ncc(Cl)c(C(=O)N2CCN(c3ccc(OC)cc3)CC2)n1	2.93 µM (active)
COc1ccc(NC(=O)c2ccc3c(=O)n4nc(Nc5cc(C)ccc5C)sc4nc3c2)cc1	2.93 µM (active)
Cc1nn(C(C)C(=O)NC2CCCCC2)c(=O)c2c1sc1ccccc12 (stereo not given)	inactive
COc1cc2ncnc(Nc3ccc(F)c(Cl)c3)c2cc1OCCCN1CCOCC1	inactive
O=C(NCCN1CCN(c2cccc(Cl)c2)CC1)Nc1ccccc1C(F)(F)F	inactive
CCOc1cc(CNCCSc2nnnn2C)cc(Cl)c1OCc1ccc(Cl)cc1	inactive
CCn1c(CN2CCC(C)CC2)nc2cc(NC(=O)c3ccccc3[N+](=O)[O-])ccc21	inactive

— PubChem BioAssay AID651789 (National Center for Advancing Translational Sciences (NCATS), 2012)
